In the library only some 1.8% were active in any assay of this set; here they are far more common.
ERAP1 inh – inhibitors of human ERAP1 aminopeptidase; AID 652197; inhibition, % at 10.7 µM; 0.15% of 340,000 active; Q9NZ08; recombinant ERAP1, Leu-AMC fluorescence, 60 min;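 active means mean replicate inhibition of at least 30%, or all replicates individually reaching that 30% level; inactive means mean below 30% and not every replicate reaching it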;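 further: 0% = neutral control wells and 100% = L-leucinethiol positive control wells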
AF4-AF9 inh – blocks AF4 peptide binding to human AF9; P42568; AlphaScreen, biotin-AF4 peptide binding to FLAG-AF9; inhibition, % at 10 µM; 0.47% of 350,000 active;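 active means every replicate reaching a set inhibition limit, whatever the replicate mean, cut at about 25% in these data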;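 further: 0% = plate neutral control median and 100% = total signal loss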
ERp5 inh – blocks human ERp5 reductase activity on insulin | Q15084 | ERp5 insulin aggregation, absorbance 650 nm, 90 min | inhibition, % at 9.99 µM | 0.05% of 350,000 active;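 active means mean replicate inhibition above about 25%, with every replicate also reaching it, limit read from the data, passing the limit was not always enough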
Target sequence (Q15084 whole entry, looked up): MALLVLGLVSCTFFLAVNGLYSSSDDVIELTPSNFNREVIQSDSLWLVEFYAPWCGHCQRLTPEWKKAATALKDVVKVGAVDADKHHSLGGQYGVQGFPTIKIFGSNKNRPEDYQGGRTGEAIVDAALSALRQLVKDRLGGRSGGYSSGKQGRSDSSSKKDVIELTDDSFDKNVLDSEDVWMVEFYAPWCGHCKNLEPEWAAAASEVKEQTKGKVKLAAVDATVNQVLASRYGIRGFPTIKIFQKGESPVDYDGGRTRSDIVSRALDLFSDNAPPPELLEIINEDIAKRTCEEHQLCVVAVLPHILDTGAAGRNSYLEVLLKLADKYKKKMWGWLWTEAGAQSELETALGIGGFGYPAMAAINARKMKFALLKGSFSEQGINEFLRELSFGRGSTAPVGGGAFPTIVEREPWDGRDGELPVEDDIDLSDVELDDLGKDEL
DENV2 CPE – protects cells from dengue virus 2 cytopathic effect; DENV2-infected cells, cytopathic effect rescue, plate reader; CPE inhibition, % at 9.99 µM; 1.7% of 350,000 active; AID 651640; in the data active means CPE inhibition above about 20%, passing the limit was not always enough; tested in BHK-21 cells;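 further: 0% = median of neutral control wells and 100% = median of positive control wells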
PDI inh – PDI (human) enzyme inhibition | P07237 | 0.052% of 350,000 active | AID 588391 | inhibition, % at 10 µM | PDI insulin aggregation turbidity, A650, 90 min;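 active means mean inhibition across replicates of 30% or more, whatever share of single replicates reach that level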
* hit, by the source's call; ? = inconclusive; . = no result given; ! = a repeat was not active.

SMILES | ERAP1 inh | AF4-AF9 inh | ERp5 inh | DENV2 CPE | PDI inh
O=S(=O)(c1ccc(OCC(O)CN2CCCC2)cc1)N1CCOCC1 (stereo unspecified) | . | . | . | . | -4
Cc1ccc(Cn2cc(CN3CC(N4CCSCC4)CS3(=O)=O)nn2)cc1 (stereo unspecified) | . | -1 | -2 | 31* | .
O=C(C[C@@H]1C=C[C@H](NC(=O)Cc2ccccn2)[C@H](CO)O1)NCCCN1CCOCC1 | 2 | 0 | 1 | 33* | .
COc1ccc(S(=O)(=O)Nc2ccc3c(c2)C(=O)N([C@@H](C)CO)C[C@H](C)[C@H](CN(C)Cc2ccc(C(=O)Nc4ccccc4N)cc2)O3)cc1 | 2 | -1 | -3 | 23* | .
CCn1c2ccccc2c2cc(NC(=O)c3ccccc3[N+](=O)[O-])ccc21 | -1 | -2 | 3 | 32* | 1
Cc1ccc(S(=O)(=O)N(C)C[C@H]2OCCCC[C@H](C)Oc3ccc(NC(=O)Nc4ccc(C(F)(F)F)cc4)cc3C(=O)N([C@H](C)CO)C[C@@H]2C)cc1 | 2 | 1 | -7 | 55* | .
C[C@H](CO)N1C[C@H](C)[C@@H](CN(C)C(=O)Nc2ccc(F)cc2)OCCCC[C@H](C)Oc2ccc(NS(=O)(=O)c3ccc(F)cc3)cc2C1=O | . | . | . | 9 | .
COC(=O)C1=C(C)N(Cc2ccccc2)C(=NCCN2CCOCC2)N[C@H]1CCc1ccccc1 | 6 | -2 | -9 | 44* | 4
C[C@H]1CN([C@@H](C)CO)C(=O)Cc2cc(NC(=O)C3CCCCC3)ccc2O[C@H]1CN(C)S(=O)(=O)c1ccc(Cl)cc1 | 2 | 0 | 3 | 1 | .
CO[C@@H]1CN(C)C(=O)c2ccc(NS(=O)(=O)c3cccc(Cl)c3)cc2OC[C@@H](C)N(C(=O)Cc2cccnc2)C[C@H]1C | 0 | 4 | 8 | 1 | .
O=C1CC(c2ccccc2)Oc2cc(O)cc(O)c21 (stereo unspecified) | -2 | 2 | -6 | 70* | .
C[C@H]1CN([C@@H](C)CO)C(=O)CCCn2cc(nn2)CO[C@@H]1CN(C)Cc1cccc(C(F)(F)F)c1 | 0 | -2 | 44* | 1 | .
O=C(N[C@@H]1CC[C@@H](CCn2cc(C3CCCC3)nn2)O[C@@H]1CO)c1cccnc1 | -2 | -1 | -7 | 0 | .
CCCNC(=O)C1(C)CCN(C(=O)c2cccc(Cl)c2)C1 (stereo unspecified) | 1 | 0 | 5 | 14 | -3
CC(=O)N1[C@H](CO)[C@H](c2ccc(-c3ccc(C#N)cc3)cc2)C12CN(C(=O)C1CC1)C2 | -3 | -2 | 4 | 62* | .
Cc1c(C)c2ccc(O)c(CN3CCCC3)c2oc1=O | 51* | 0 | 1 | ? | -2
Brc1ccc(-c2ncc(-c3ccccc3)cn2)cc1 | . | . | . | . | -7
CN(N=Nc1ccc([N+](=O)[O-])cc1)c1ccccc1 | 5 | 7 | -1 | -7 | 1
C/C=C/c1ccc([C@H]2[C@@H](CO)N(Cc3cncnc3)C23CN(C(=O)CC)C3)cc1 | -1 | -2 | -1 | 0 | .
C[C@@H]1CN([C@H](C)CO)C(=O)c2cc(NC(=O)Nc3ccc(C(F)(F)F)cc3)ccc2O[C@H]1CN(C)C(=O)NC1CCCCC1 | 1 | 0 | 0 | 126* | .
COc1ccc(S(=O)(=O)Nc2ccc3c(c2)C(=O)N([C@@H](C)CO)C[C@@H](C)[C@H](CN(C)S(=O)(=O)c2cccs2)OCCCC[C@H](C)O3)cc1 | 3 | 0 | 1 | 26* | .
COc1cccc2c1C(=O)c1c(O)c3c(c(O)c1C2=O)C[C@](O)(C(C)=O)C[C@H]3O[C@@H]1C[C@@H](N)[C@@H](O)[C@@H](C)O1 | 19 | ? | 6 | -24 | 5
C[C@@H]1CN([C@@H](C)CO)S(=O)(=O)c2ccc(Br)cc2O[C@@H]1CN(C)S(=O)(=O)c1cn(C)cn1 | 4 | -2 | -6 | 24*! | -7
CO[C@H]1CN(C)C(=O)c2cc(NC(C)=O)ccc2OC[C@H](C)N(Cc2ccncc2)C[C@H]1C | 1 | -1 | 5 | 3 | .
CC(O)CNc1nc2sc3c(c2c(=O)n1CCc1ccccc1)CCCCC3 (stereo unspecified) | 0 | 7 | -4 | -2 | 8
SMILES | ERAP1 inh | AF4-AF9 inh | ERp5 inh | DENV2 CPE | PDI inh
CCOC(=O)[C@H]1[C@H]2COc3cc(OC)ccc3[C@@H]2N2C(=O)CN(Cc3ccco3)C(=O)[C@@]12C | -2 | -3 | 13 | 30* | 3
CCNC(=O)C[C@@H]1CC[C@H]2[C@@H](COC[C@H](O)CN2Cc2ccccc2F)O1 | 3 | 1 | -2 | -5 | .
O=C(Cc1ccccc1)N1C[C@H]2[C@@H](c3ccccc31)[C@@H](CO)N2C(=O)C1CC1 | 4 | -1 | 2 | 25* | .
C[C@H](CO)N1C[C@H](C)[C@H](CN(C)C(=O)Nc2ccccc2)Oc2c(cccc2N(C)C)C1=O | -1 | -2 | -2 | 6 | .
C[C@@H]1CN([C@H](C)CO)C(=O)c2cccc(NC(=O)CCCCCC(=O)Nc3ccccc3N)c2O[C@H]1CN(C)C(=O)Nc1ccc(C(F)(F)F)cc1 | 1 | -2 | -5 | 2 | .
Cc1ccccc1C[n+]1cccc2ccccc21 | -6 | 50* | -3 | 31* | -7
COc1ccc(NC(=O)Nc2ccc3c(c2)CC(=O)N([C@@H](C)CO)C[C@H](C)[C@@H](CN(C)C(=O)Nc2ccccc2)O3)cc1 | -1 | 4 | 3 | 46* | .
O=C(N[C@@H]1CC[C@H](CCNC(=O)C2CCCC2)O[C@H]1CO)c1ccncc1 | -2 | 1 | 4 | 8 | .
Cc1ccc(CC(=O)Nc2cccc(C(=O)Nc3c(C)n(C)n(-c4ccccc4)c3=O)c2)cc1C | 4 | 0 | -3 | 31* | 7
C[C@@H]1CCCCO[C@H](CN(C)C(=O)NC2CCCCC2)[C@@H](C)CN([C@H](C)CO)C(=O)c2cc(NC(=O)CCCCCC(=O)Nc3ccccc3N)ccc2O1 | -3 | -1 | -6 | 112* | .
C[C@H](CO)N1C[C@H](C)[C@H](CN(C)Cc2ccncc2)Oc2c(NS(=O)(=O)c3cccs3)cccc2C1=O | -3 | -2 | 8 | -12 | .
CCN(CC)S(=O)(=O)N1CCC(C(=O)NCc2ccc(C)cc2)CC1 | . | . | . | . | 25
CCc1cccc(NC(=O)O[C@H]2[C@H](OC(=O)Nc3ccc4c(c3)OCO4)[C@@H](OC(=O)Nc3ccc4c(c3)OCO4)[C@@H](OC)O[C@@H]2CO)c1 | -4 | 4 | -1 | -1 | .
CN(C)C(=O)c1cccc(-c2ccc([C@H]3[C@@H](CO)N4CCCCN(C(=O)C5CCC5)C[C@@H]34)cc2)c1 | . | . | 5 | . | .
CCC1=C2CC[C@H]3C(=O)N(C)C(=O)[C@H]3[C@H]2[C@@]2(Cc3ccccc3)C(=NCCOC)OC(=O)N2C1=O | 9 | -1 | -3 | 40* | 3
C/C=C/c1ccc([C@@H]2[C@H](CO)N(C(=O)C3CC3)[C@H]2CN(CC)C(C)=O)cc1 | 1 | 1 | -3 | 4 | .
Cc1noc(C)c1NC(=O)N(C)C[C@H]1Oc2c(NS(=O)(=O)c3ccccc3)cccc2C(=O)N([C@@H](C)CO)C[C@H]1C | 2 | 0 | -16 | 28* | .

Source: PubChem BioAssay (Broad Institute)
